# Screening data (PubChem)
# Most compounds without a hit are left out; they make up all but 0.94% or so of the library.
# BH1578 lux ind: inducers of Vibrio cholerae quorum light production without autoinducers. AID 588436. 350,000 tested, 0.16% active. activation, % at 18.7 µM. V. cholerae BH1578 lux reporter, luminescence, 6 h; in the data active = activation mostly above about 9.7%, no sharp cut-off
# Mtb hypoxia inh: reduces hypoxia-regulated biosensor signal in M. tuberculosis. M. tuberculosis hypoxia-regulated fluorescent reporter, fluorescence. fluorescence inhibition, % (test concentration not listed). 300,000 tested, 0.1% active. AID 1159583; in the data active = fluorescence inhibition mostly above about 23%, no sharp cut-off; inactive = mostly below about 17%
# SSB-PriA inh: blocks PriA binding to SSB C-terminal tail; AID 1272365; 430,000 tested, 0.6% active; AlphaScreen SSBct-PriA binding, biotinylated peptide; inhibition, % at 33 µM; in the data active = inhibition mostly above about 37%, no sharp cut-off; inactive = mostly below about 20%
# MazF activator: MazEF (E. coli) toxin RNase activation; 350,000 tested, 0.32% active; AID 504720; P0AE70; activation, % at 20 µM; FAM/BHQ RNA-DNA oligo cleavage fluorescence, 5 h; in the data active = activation above about 50%
# Target sequence (P0AE70 whole entry, looked up): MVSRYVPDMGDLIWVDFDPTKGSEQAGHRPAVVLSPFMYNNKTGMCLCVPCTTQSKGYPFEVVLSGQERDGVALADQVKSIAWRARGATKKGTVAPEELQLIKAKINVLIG
# A number is an active result; - = inactive; . = not tested or not shown; + = active, no number; ! = not confirmed by another sample.
SMILES,BH1578 lux ind,Mtb hypoxia inh,SSB-PriA inh,MazF activator
O=C(NC(=S)N1CCCc2ccccc21)c1ccccc1,-,.,42!,-
CC1=CC(=C2N=C(c3ccccc3)OC2=O)C=C(C)O1,-,-,-,305.9
COc1cc([N+](=O)[O-])ccc1NC(=O)CSc1cccc2cccnc12,.,.,-,.
O=C(Nc1ccc(SCC(=O)N2CCN(c3ccccc3)CC2)nn1)c1cccs1,.,.,-,.
COc1c(Br)cc(Br)cc1/C=N/n1c(C)nnc1C,5.6,.,.,-
COc1ccc(Nc2ccc(OC)cc2)cc1,-,-,-,-
COCCn1cc(NC(=O)Nc2cccc(C)c2C)c2ccccc21,.,.,-,.
COc1ccc(CCC(=O)Nc2cnn(CC3CCOCC3)c2)cc1,.,.,-,.
CCCC1CCc2c(c3ccccc3[nH]c2=O)O1 (stereo not drawn),-,-,-,-
COC(=O)c1sc2cccc(F)c2c1S(=O)(=O)NCc1cccnc1,.,.,52,.
O=C(NCC[C@H](O)c1ccco1)c1ccc2c(c1)OCO2,.,.,-,.
CCOc1cccc2sc(N(CCCn3ccnc3)C(=O)c3ccc(Cl)s3)nc12,.,.,50.0,.
O=C(Nc1nc(-c2ccccn2)cs1)[C@@H]1CCCN1S(=O)(=O)c1cccs1,.,.,91,.
Cc1c(C(=N)C(C#N)C#N)c(=N)oc2c1ccc1ccccc12,-,.,70,-
CCCN1CCCc2cc(CCNS(=O)(=O)c3ccc(OCC)c(F)c3)ccc21,.,.,39,.
C/C(=N\Nc1nc2ccccc2[nH]1)c1ccc2c(c1)OCCO2,-,.,.,-
C=CCc1c(C)nc2c(-c3ccccc3)cnn2c1Nc1ccncc1,.,.,-,.
O=C(CSc1cccc2cccnc12)c1ccc([N+](=O)[O-])cc1,.,.,57.6,.
O=[N+]([O-])c1cccc(/C=N/N2CCN(c3ccccn3)CC2)c1,-,.,.,-
O=C(Nc1nc(-c2ccccn2)cs1)c1ccc(S(=O)(=O)N2CCOCC2)cc1,.,.,114,.
COC(=O)c1ccc(Cn2cc(C(F)(F)F)ccc2=O)cc1,-,-,-,-
COc1ccc(NC(=O)CSC2=Nc3cccnc3Nc3ccccc32)cc1OC,.,.,44.0,.
Cn1c2ccccc2c(=O)c2ccc(NCCc3cccs3)cc21,-,38,-,-
O=c1[nH]nc(Cc2ccc3ccccc3n2)c2ccccc12,.,-,-,74
Cc1cccc(C=Nc2sc3c(c2C(=O)OC(C)(C)C)CCN(C)C3)c1O,.,-,45,.
SMILES,BH1578 lux ind,Mtb hypoxia inh,SSB-PriA inh,MazF activator
COc1ncc(NC(=O)C2CCCC2)c(OC)n1,.,.,-,.
CC(=NNC(=O)C1COc2ccccc2O1)c1ccccn1 (stereo not drawn),.,-,61,.
COC(=O)CSc1cc([N+](=O)[O-])cc2c1c(C1OCCO1)nn2-c1ccccc1,-,-,-,113.8
NC(=O)c1cc(S(=O)(=O)NCCCc2ccccc2)cs1,-,-,49,-
Cc1cc(C(=O)N/N=C/c2ccc(-c3cccc(Cl)c3Cl)o2)n[nH]1,-,.,.,50.8
COc1ccc(Nc2cccc3ccccc23)cc1,-,-,50,-
CC(C)(C)C(=O)C=C(N)/C=C/c1ccccc1,.,.,-,.
COc1ccc(Nc2nc(Nc3ccc(F)cc3)nc(N3CCOCC3)n2)cc1OC,.,.,37.0,.
Cc1ccc(CN(CC(O)COc2cccc3[nH]cc(C)c23)C(C)(C)C)cc1 (stereo not drawn),-,-,-,-
CC(C)COc1ccc(S(=O)(=O)NC[C@](C)(O)c2ccco2)cc1,.,.,-,.
CC(=NO)C(C)(C)Nc1ccc(Br)cc1,.,-,-,.
COc1ccc(C(=O)NCC(c2ccc3c(c2)CCN3C)N(C)C)c(OC)c1 (stereo not drawn),.,.,-,.
O=C(Nc1nc(-c2ccccn2)cs1)C1=COCCO1,.,.,106,.
O=C(CSc1nnc(CSc2nc3ccccc3s2)n1-c1ccccc1)NCc1ccccc1,.,.,-,.
Cc1ccn(-c2ccc(Nc3ccc(NC(=O)c4c(F)cccc4Cl)cc3)nn2)n1,.,.,39,.
CCCN1CCCc2cc(CCNS(=O)(=O)c3cc(OC)ccc3OC)ccc21,.,.,43,.
COc1cccc(C(=O)Nc2cc(C)nn2-c2nc3c(cnn3-c3cccc(C)c3C)c(=O)[nH]2)c1OC,.,.,94.0,.
CCOC(=O)c1cnc2nc(Cc3ccccc3)[nH]n2c1=O,-,.,-,-
CSc1ccc(S(=O)(=O)NCCCn2ccnc2)cc1,-,-,-,-
C=CCN1C(=O)/C(=C2/Sc3ccccc3N2CC)SC1=S,-,-,-,162
CC(C)(C)c1ccc(OCCNC(=O)c2ncn[nH]2)cc1,-,.,57,-
COc1ccc(Nc2nc(N3CCCC3)c3ccccc3n2)cc1,-,.,35,-
Oc1cc(F)cc2cccnc12,.,.,-,.
COCCn1cc(NC(=O)Nc2cc(C)ccc2OC)c2ccccc21,.,.,37,.
COCCN1CCCc2ccc(NS(=O)(=O)c3ccc(OCC(C)C)cc3)cc21,.,.,39.0,.
SMILES,BH1578 lux ind,Mtb hypoxia inh,SSB-PriA inh,MazF activator
COc1ccccc1-n1cc(-c2ccccc2)c2c(=S)nc[nH]c21,-,-,41,-
C/C=C/c1ccc(OC2OC(CO)C(O)C(O)C2NC(C)=O)c(OC)c1 (stereo not drawn),.,.,-,.
CSCCC(=O)Nc1nc(-c2ccccn2)cs1,-,-,-,-
Cc1onc(-c2ccccc2Cl)c1C(=O)Nc1nnc(-c2cccs2)o1,.,.,38,.
CN1CCN(c2ccc(-c3ccc(NC(=O)c4cccc5ccccc45)cc3)nn2)CC1,.,.,-,.
CCc1ccc(CNC(=O)C2CCC(=O)N2C2CCCCC2)cc1 (stereo not drawn),-,-,-,-
CCCc1cc2c(=O)c(-c3nc4ccccc4s3)c(C)oc2cc1OCc1ccc(Cl)c(Cl)c1,.,.,-,.
Nc1ccccc1Nc1cc(-c2ccccc2)nn1-c1ccccc1,-,-,60,-
COc1ccc(/C=C2\CCCC(C(=O)C(F)(F)F)=C2O)cc1,-,.,-,475
CCOc1ccccc1NC(=O)c1nnn(CC(=O)Nc2ccc3c(c2)OCO3)c1N,-,-,-,-
Cn1nc(C(=O)N2CC[C@H](S(=O)(=O)C(C)(C)C)C2)ccc1=O,.,.,-,.
Cc1cc(C(O)CCNC(=O)C2CC(=O)N(c3ccc(F)cc3)C2)c(C)o1 (stereo not drawn),.,.,-,.
CCOC(=O)C1=C(C)N=c2s/c(=C/c3ccccc3)c(=O)n2C1c1ccc(OC)c(OC)c1 (stereo not drawn),-,.,.,85
CCc1sc(C(=O)Nc2nc(-c3ccccn3)cs2)cc1C,-,-,-,-
COCCNC(=S)N(CCO)Cc1cc2cc3c(cc2[nH]c1=O)OCO3,-,-,-,-
CCC1CCc2c(c3ccccc3[nH]c2=O)O1 (stereo not drawn),-,-,87,-
COc1ccc(OC)c2sc(N(CCN3CCOCC3)C(=O)c3ccc4c(c3)CCCC4)nc12,.,.,41,.
Cc1cc(C)n(-c2cc(NC(=O)Cc3noc4ccccc34)ncn2)n1,.,.,-,.
Cc1cc(=O)n(CC(=O)NCc2cccnc2-c2cccs2)cn1,.,.,-,.
Cc1onc(-c2ccccc2Cl)c1C(=O)NCCS(=O)(=O)N1CCc2ccccc2C1,.,.,-,.
Cc1ccccc1OCC(=O)N1CCN(c2nc(-c3ccsc3)cs2)CC1,.,.,-,.
N/C(=N\OC(=O)c1cccc2ccccc12)c1cccc([N+](=O)[O-])c1,-,.,.,55.2
CCCN1CCCc2cc(CCNS(=O)(=O)c3ccc(OC)c(F)c3)ccc21,.,.,66,.
CCOC(=O)c1cn[nH]c1S(=O)(=O)N1CCC(C)CC1,.,.,-,.
CCNC(=O)CN1C(=O)NC2(CCOc3ccccc32)C1=O (stereo not drawn),-,-,-,-
COCCN1CCCc2ccc(NS(=O)(=O)Cc3cccc(C)c3)cc21,.,.,40.0,.
